This passage reports Potency and outcome results from PubChem BioAssay (Tox21).

Results filed as inconclusive are left out. A structure can be active in one record and inactive in another. Calls of active or inactive are those of the source. Unless noted, calls follow the shape of the dose curve; as a rule, active = well fitted curve in the direction sought with a large enough effect in the repeat runs; inconclusive = weak or mixed curves; inactive = no such curve, though single readings can be large; an effect the other way counts as inactive or inconclusive.

Assay [1] has as its target Estrogen receptor beta (Homo sapiens) (UniProt Q92731). Put plainly: qHTS assay to identify small molecule agonists of the estrogen receptor beta (ER-beta) signaling pathway (AID 1259377; active = well fitted activation curve with a large enough effect in the signal ratio in the repeat runs, not every such curve was filed as active; the % refers to the signal ratio). In short, it runs like this: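 HEK293T ER-beta-UAS-bla; 2% charcoal-stripped FBS; cells pre-incubated 6 hr, compound 16 hr, 37C/5% CO2; LiveBLAzer B/G FRET substrate 2 h RT; fluorescence intensity read.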
A general note: qHTS replaces the single test concentration by a dilution series.

Assay [2] has the same target. Put plainly: qHTS assay to identify small molecule antagonists of the estrogen receptor beta (ER-beta) signaling pathway (AID 1259378; active = well fitted inhibition curve with a large enough effect in the signal ratio in the repeat runs, not every such curve was filed as active; the % refers to the signal ratio). The essentials:
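Antagonist mode: compounds added to beta-lactamase reporter HEK293T ER-beta-UAS cells stimulated with E2 (1nM final), 16 hr at 37C. LiveBLAzer B/G FRET substrate, 2 hours room temperature, fluorescence read-out.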

The nature of assay [3]: qHTS assay to identify small molecule agonists of the androgen receptor (AR) signaling pathway in the presence of an antagonist - cell viability counter screen (AID 1259379).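 Also: MDA-kb2 human breast cancer cells carrying an MMTV luciferase reporter; series mostly up to about 92 µM; nearly all actives have a fitted effect of over 25% in size.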 The essentials:
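Seed MDA-kb2 at 3,000 cells/well; incubate 5 hr, 37C, 0% CO2. Add nilutamide to 3.0uM final, then pin compounds at 15 concentrations. Incubate 16 hr. Add CellTiter-Fluor at 15 hr, read fluorescence after 1 hr.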

Assay [4] in a line: qHTS assay to identify small molecule agonists of the estrogen receptor beta (ER-beta) signaling pathway - cell viability counter screen (AID 1259380). Also: nearly all actives have a fitted effect of over 30% in size. The essentials: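 CellTiter-Glo read, 30 min RT, same wells as bla assay; cells ER-beta-UAS-bla HEK293T; 16 hr compound, 37C; medium 2% charcoal-stripped FBS.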
Assay [5] addresses Androgen receptor (Homo sapiens) (UniProt P10275). Description: qHTS assay to identify small molecule agonists of the androgen receptor (AR) signaling pathway in the presence of an antagonist (AID 1259381; calls by dose curve; also: nearly all actives have a fitted effect of over 15% in size). In short, it runs like this:
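Test compounds at 15 concentrations were incubated for 16hr with MDA-kb2 reporter cells in presence of 3.0uM nilutamide (final). Signal: ONE-Glo luciferase luminescence.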

Assay [6] is described as follows: qHTS assay to identify small molecule antagonists of the estrogen receptor beta (ER-beta) signaling pathway - cell viability counter screen (AID 1259382).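 Also: HEK293T cells carrying ER-beta-UAS-bla reporter stimulated with estradiol; series mostly up to about 92 µM; nearly all actives have a fitted effect of over 55% in size.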 In short, it runs like this:
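In this multiplexed counter screen, cells were seeded at 2,000 per well in medium with 2% charcoal-stripped FBS and incubated 6 hr before compound and 1nM final E2 were added. Sixteen hours later, ATP-based luminescence reported viability.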

Assay [7] in a line: qHTS assay to identify small molecule agonists or antagonists of the thyroid stimulating hormone receptor (TSHR) signaling pathway - wild type cell line counter screen (AID 1259384; calls by dose curve). The essentials: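 Counter screen in untransfected Hek293: compounds (15-point titration, triplicate) plus phosphodiesterase inhibitor Ro20-1724 added after 18 h plating; 30 min RT. Intracellular cAMP via competitive d2/cryptate immunoassay, 1 h incubation.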

For assay [8], the target named is Thyrotropin receptor (Homo sapiens) (UniProt P16473). Put plainly: qHTS assay to identify small molecule antagonists of the thyroid stimulating hormone receptor (TSHR) signaling pathway (AID 1259385; calls by dose curve; also: nearly all actives have a fitted effect of over 20% in size). In short, it runs like this:
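Antagonist mode: compound-treated TSHR-expressing HEK293 cells were stimulated with 1.5 ng/mL TSH (final) in presence of Ro20-1724 for 30 min at RT. HTRF cAMP detection after 1 h; each compound tested at 15 concentrations, triplicate.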

The nature of assay [9]: qHTS assay to identify small molecule agonists of the estrogen receptor alpha (ER-alpha) signaling pathway in the presence of an antagonist - cell viability counter screen (AID 1259386).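 Also: series mostly up to about 92 µM; cells exposed to compounds for 22 h at 37 °C before the viability read; nearly all actives have a fitted effect of over 30% in size.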 In short, it runs like this: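 Viability counter screen using VM7Luc4E2 (full-length ER-alpha, four ERE-luciferase). The cells were treated with compounds alongside ICI-182,780 10.0nM for 22hr, and live-cell protease fluorescence was quantified with CellTiter-Fluor.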

Assay [10] has as its target Estrogen receptor (Homo sapiens) (UniProt P03372). Put plainly: qHTS assay to identify small molecule agonists of the estrogen receptor alpha (ER-alpha) signaling pathway in the presence of an antagonist (AID 1259383; calls by dose curve; also: nearly all actives have a fitted effect of over 15% in size; also: potency is read from the fitted curve at half-maximal effect; as to activation: top concentration of the series differs between compounds). In short, it runs like this: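 Stably transfected VM7Luc4E2 reporter cells, kept 5 days in charcoal-stripped serum, received ICI-182,780 at 10.0nM final before compound addition. Following 22hr incubation at 37C and 5% CO2, luciferase signal was read by luminescence.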

Sequence of Androgen receptor (Homo sapiens) (P10275 whole entry, looked up): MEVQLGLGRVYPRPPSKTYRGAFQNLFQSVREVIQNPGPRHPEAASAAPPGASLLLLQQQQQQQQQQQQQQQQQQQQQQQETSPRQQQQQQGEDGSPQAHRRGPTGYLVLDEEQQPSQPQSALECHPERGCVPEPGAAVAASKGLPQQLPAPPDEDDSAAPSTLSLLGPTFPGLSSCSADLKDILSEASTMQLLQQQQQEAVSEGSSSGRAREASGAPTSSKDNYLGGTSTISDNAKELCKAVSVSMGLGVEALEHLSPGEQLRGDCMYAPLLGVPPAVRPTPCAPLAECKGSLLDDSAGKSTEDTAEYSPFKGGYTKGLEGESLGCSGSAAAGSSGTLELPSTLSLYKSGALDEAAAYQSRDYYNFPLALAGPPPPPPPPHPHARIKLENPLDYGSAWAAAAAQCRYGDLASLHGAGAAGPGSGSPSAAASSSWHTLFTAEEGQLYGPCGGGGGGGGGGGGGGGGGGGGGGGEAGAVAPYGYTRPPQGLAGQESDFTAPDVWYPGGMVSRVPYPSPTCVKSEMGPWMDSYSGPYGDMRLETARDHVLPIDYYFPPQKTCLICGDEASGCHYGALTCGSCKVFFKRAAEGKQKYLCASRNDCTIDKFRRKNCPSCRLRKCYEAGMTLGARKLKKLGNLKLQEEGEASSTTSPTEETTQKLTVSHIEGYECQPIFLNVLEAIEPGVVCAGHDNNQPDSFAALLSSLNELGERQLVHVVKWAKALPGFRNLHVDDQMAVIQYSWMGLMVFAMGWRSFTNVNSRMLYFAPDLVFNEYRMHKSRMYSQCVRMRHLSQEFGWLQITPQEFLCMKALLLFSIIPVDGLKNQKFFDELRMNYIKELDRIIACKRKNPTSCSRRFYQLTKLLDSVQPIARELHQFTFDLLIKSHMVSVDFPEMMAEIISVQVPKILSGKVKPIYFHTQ
Sequence of Estrogen receptor (Homo sapiens) (P03372 whole entry, looked up): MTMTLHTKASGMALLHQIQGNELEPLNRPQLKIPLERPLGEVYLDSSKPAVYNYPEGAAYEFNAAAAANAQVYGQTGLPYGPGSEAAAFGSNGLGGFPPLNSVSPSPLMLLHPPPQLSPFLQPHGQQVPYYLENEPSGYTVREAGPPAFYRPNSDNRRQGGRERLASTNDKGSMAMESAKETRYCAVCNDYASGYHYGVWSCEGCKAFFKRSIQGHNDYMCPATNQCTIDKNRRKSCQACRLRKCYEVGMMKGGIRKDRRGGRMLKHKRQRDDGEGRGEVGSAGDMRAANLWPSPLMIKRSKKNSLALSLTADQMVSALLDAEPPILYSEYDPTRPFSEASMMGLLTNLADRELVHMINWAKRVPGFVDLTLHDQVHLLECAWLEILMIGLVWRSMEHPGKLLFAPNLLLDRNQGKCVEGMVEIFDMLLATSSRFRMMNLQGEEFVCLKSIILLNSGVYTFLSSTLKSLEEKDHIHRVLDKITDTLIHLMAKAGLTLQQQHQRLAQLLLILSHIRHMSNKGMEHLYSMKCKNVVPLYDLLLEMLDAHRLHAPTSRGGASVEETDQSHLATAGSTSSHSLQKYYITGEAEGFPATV
Sequence of Thyrotropin receptor (Homo sapiens) (P16473 whole entry, looked up): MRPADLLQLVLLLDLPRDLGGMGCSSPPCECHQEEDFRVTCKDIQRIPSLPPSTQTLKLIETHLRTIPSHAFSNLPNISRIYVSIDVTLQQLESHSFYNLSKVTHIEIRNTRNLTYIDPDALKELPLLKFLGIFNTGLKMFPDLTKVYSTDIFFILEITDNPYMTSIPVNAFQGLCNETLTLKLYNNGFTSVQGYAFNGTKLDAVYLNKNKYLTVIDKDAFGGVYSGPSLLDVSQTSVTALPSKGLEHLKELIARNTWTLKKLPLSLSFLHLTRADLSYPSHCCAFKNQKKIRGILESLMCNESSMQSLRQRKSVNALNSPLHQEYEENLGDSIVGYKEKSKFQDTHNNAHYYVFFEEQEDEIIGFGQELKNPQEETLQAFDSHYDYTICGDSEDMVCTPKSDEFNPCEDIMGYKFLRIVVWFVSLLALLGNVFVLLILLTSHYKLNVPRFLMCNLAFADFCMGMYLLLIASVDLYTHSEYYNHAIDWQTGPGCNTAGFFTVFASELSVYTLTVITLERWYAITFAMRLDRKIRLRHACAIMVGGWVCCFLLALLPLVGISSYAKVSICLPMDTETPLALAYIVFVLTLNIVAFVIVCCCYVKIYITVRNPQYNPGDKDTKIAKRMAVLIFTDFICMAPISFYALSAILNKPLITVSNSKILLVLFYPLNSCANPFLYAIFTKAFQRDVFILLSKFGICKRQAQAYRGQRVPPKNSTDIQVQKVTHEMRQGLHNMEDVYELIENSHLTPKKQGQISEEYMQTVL
Sequence of Estrogen receptor beta (Homo sapiens) (Q92731 whole entry, looked up): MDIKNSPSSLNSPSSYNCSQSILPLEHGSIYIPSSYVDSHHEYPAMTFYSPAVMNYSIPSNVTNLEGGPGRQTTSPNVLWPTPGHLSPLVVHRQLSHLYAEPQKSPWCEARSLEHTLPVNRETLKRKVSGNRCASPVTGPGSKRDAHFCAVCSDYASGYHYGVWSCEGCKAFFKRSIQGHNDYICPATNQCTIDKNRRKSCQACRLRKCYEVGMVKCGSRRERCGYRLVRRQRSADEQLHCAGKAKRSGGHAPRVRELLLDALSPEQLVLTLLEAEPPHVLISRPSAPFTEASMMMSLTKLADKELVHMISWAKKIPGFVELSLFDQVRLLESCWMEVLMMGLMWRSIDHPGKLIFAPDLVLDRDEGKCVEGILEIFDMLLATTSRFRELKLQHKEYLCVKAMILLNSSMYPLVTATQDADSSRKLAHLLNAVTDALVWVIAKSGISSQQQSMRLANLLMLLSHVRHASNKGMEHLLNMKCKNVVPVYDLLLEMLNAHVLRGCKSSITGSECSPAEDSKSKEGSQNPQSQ

With `CC(C=O)Cc1ccc(C(C)(C)C)cc1` (stereo not drawn), the Potency entry in assay [1], in [2], in assay [3], in assay [4], in [6] and in [7] was “inactive” in each case. Moreover, the Potency entry in assay [8] and in assay [9] was “inactive” each time. In assay [5], the result was inactive.

As to `CC(=O)OCc1ccc2c(c1)OCO2`, the Potency entry in assay [1], in assay [2], in [3], in assay [4], in assay [6] and in assay [7] was “inactive” each time. For the same compound, the Potency entry in assay [8] and in [9] was “inactive” throughout.

With `CCCN(CCC)C(=O)SCC`, the Potency entry in [1], in assay [2], in assay [3], in assay [4], in assay [6] and in assay [10] was “inactive” each time. Moreover, the Potency entry in assay [8] and in assay [9] was “inactive” throughout. Moreover, the outcome in assay [5] was inactive.

As to `COc1ccc([C@@H]2CC(=O)c3c(O)cc(O[C@@H]4O[C@H](CO[C@@H]5O[C@@H](C)[C@H](O)[C@@H](O)[C@H]5O)[C@@H](O)[C@H](O)[C@H]4O)cc3O2)cc1OC`, the Potency result in assay [1], in assay [2], in [3], in [4], in [6] and in assay [10] was “inactive” throughout. Besides, the Potency result in assay [7], in assay [8] and in [9] was “inactive” each time.

In the case of `OCC(O)CS` (stereo not drawn), the Potency entry in [1], in assay [2], in [3], in [4], in assay [6] and in assay [10] was “inactive” in each case. The Potency entry in assay [8] and in assay [9] was “inactive” each time. Further, in [5], the result was inactive.

On to `Cc1ccc([N+](=O)[O-])cc1N`, for which the Potency entry in [1], in assay [2], in [3], in assay [4], in assay [6] and in assay [10] was “inactive” each time. The Potency result in assay [7], in assay [8] and in assay [9] was “inactive” in each case.

Consider `CCc1cccc(O)c1`, for which the Potency result in [1], in [2], in assay [3], in [4], in assay [6] and in assay [10] was “inactive” throughout. For the same compound, the Potency result in [7], in assay [8] and in assay [9] was “inactive” throughout.

Consider `C=C(CC(=O)O)C(=O)O`, for which the Potency result in assay [1], in [2], in [3], in assay [4], in assay [6] and in [7] was “inactive” in each case. The Potency result in [8] and in assay [9] was “inactive” each time.

With `C1CCCNCC1`, the Potency result in [1], in [2], in assay [3], in assay [4], in [6] and in assay [10] was “inactive” each time. Besides, the Potency result in assay [7], in assay [8] and in [9] was “inactive” in each case.

`COc1c(Cl)ccc(Cl)c1C(=O)O`: the Potency entry in assay [1], in assay [2], in assay [3], in assay [4], in [6] and in assay [10] was “inactive” each time. Also, the Potency result in assay [8] and in assay [9] was “inactive” throughout.

For the compound `CCCCCCCC(=O)O`, the Potency result in [1], in assay [2], in assay [3], in [4], in assay [6] and in assay [9] was “inactive” each time. Besides, in [10], the Potency was 26.3 µM (active) and inactive.

Consider `CN1CCCC1=O`, for which the Potency entry in [1], in [2], in assay [3], in assay [4], in assay [6] and in assay [10] was “inactive” throughout. Moreover, in [9], the Potency result is “inactive”.

Regarding `Cc1cc(C)cc(O)c1`, the Potency result in [1], in assay [2], in [3], in [4], in assay [6] and in assay [10] was “inactive” in each case. The Potency entry in [8] and in [9] was “inactive” in each case.

On to `CC(=O)C(C)C`, for which the Potency entry in assay [1], in assay [2], in assay [3], in [4], in assay [6] and in assay [10] was “inactive” in each case. For the same compound, the Potency entry in assay [9] is “inactive”.

Regarding `CC(=O)c1nccs1`, the Potency entry in assay [3], in assay [4], in [6], in [10], in assay [7] and in assay [8] was “inactive” each time. Moreover, the Potency result in assay [9] was “inactive”.

For the compound `Cc1cccc(C)c1[N+](=O)[O-]`, the Potency result in assay [1], in [2], in assay [4], in [6], in assay [8] and in assay [9] was “inactive” in each case.

As to `CC(=O)OC[C@H]1O[C@@](COC(C)=O)(O[C@H]2O[C@H](COC(C)=O)[C@@H](OC(C)=O)[C@H](OC(C)=O)[C@H]2OC(C)=O)[C@@H](OC(C)=O)[C@@H]1OC(C)=O`, the Potency result in assay [1], in assay [2], in assay [3], in assay [4], in assay [6] and in [8] was “inactive” throughout. Besides, in assay [9], the Potency entry is “inactive”.

In the case of `CN=C(NC#N)NCCSCc1nc[nH]c1C`, the Potency result in assay [1], in [2], in assay [4], in assay [6], in assay [10] and in assay [7] was “inactive” throughout. The Potency result in [8] and in [9] was “inactive” in each case.

Consider `CCCOCC(C)O` (stereo not drawn), for which the Potency result in assay [3], in assay [4], in assay [6], in assay [8] and in assay [9] was “inactive” each time. Besides, in assay [5], the result was inactive.

Take `CC(=O)Nc1ccc(CC(=O)O)cc1`: the Potency entry in assay [3], in assay [4], in assay [6], in assay [10], in [7] and in [8] was “inactive” throughout. In addition, the Potency entry in assay [9] is “inactive”.

As for `Cc1nnc(NS(=O)(=O)c2ccc(N)cc2)s1`, the Potency result in [3], in [4], in assay [6], in assay [10], in assay [7] and in [8] was “inactive” in each case. Further, in assay [9], the Potency result is “inactive”. Also, the outcome in [5] was inactive.

On to `Nc1cccc(C(F)(F)F)c1`, for which the Potency entry in [1], in [2], in [4], in assay [6], in assay [10] and in [7] was “inactive” throughout. Moreover, the Potency entry in assay [8] and in assay [9] was “inactive” each time.

On to `CCCCC(=O)O`, for which the Potency result in [1], in [2], in assay [4], in [6], in assay [10] and in [7] was “inactive” in each case. For the same compound, the Potency entry in [8] and in [9] was “inactive” in each case.

Turning to `OC1CCCCC1`, the Potency entry in assay [3], in assay [4], in assay [6], in [10], in [7] and in assay [8] was “inactive” each time. For the same compound, the Potency entry in assay [9] is “inactive”.

Regarding `OCc1ccc(Cl)cc1Cl`, the Potency entry in assay [1], in [2], in assay [4], in assay [6] and in assay [9] was “inactive” each time.
